# Screening results as filed in PubChem BioAssay.
# In the library only some 19% were active in any assay of this set; here they are far more common.
# TDP1 cell CPT = DT40-hTDP1 cell growth loss with CPT | chicken DT40 Tdp1-/-;hTDP1 cells + 20 nM CPT, ATP luminescence, 48 h | Potency, µM (titrated, usually from 46.2 µM), usual class: inhibitors | 12% of 420,000 active; note: nearly all actives have a fitted effect of over 55% in size
#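 Chicken DT40 Tdp1-/- cells complemented with human TDP1, 400 cells/well, exposed to compounds plus 20 nM camptothecin for at least 48 h at 37 C; viability read as ATP content by CellTiter-Glo luminescence.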
# TDP1 cell noCPT = qHTS for Inhibitors of human tyrosyl-DNA phosphodiesterase 1 (TDP1): qHTS in cells in absence of CPT. DT40 Tdp1-/- hTDP1 cells, no CPT, ATP luminescence, 48 h. Potency, µM (titrated, usually from 46.2 µM), usual class: inhibitors. 15% of 420,000 active; note: nearly all actives have a fitted effect of over 55% in size
#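 Compound effects on proliferation are scored in DT40 Tdp1-/-;hTDP1 cells in the absence of CPT. ATP levels (CellTiter-Glo luminescence) are recorded after a ≥48 hr, 37 °C incubation.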
# HT1080-NT tox = kills 2HG-producing HT-1080-NT fibrosarcoma cells; HT-1080-NT fibrosarcoma viability, CellTiter-Glo ATP luminescence, 48 h; Potency, µM (series often up to 46.1 µM), most hits filed as cytotoxic; 1.6% of 360,000 active; AID 686970;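 note: NT is the 2HG producing partner of a matched IDH1 knockdown line; nearly all actives have a fitted effect of over 55% in size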
#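 Compounds were tested in concentration-response format on HT-1080-NT cells for 48 hours at 37 degrees C. Cell viability came from CellTiter-Glo luminescence; curves were classified by r2, response magnitude and activity.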
# ELG1 repair inh = blocks ELG1-dependent DNA repair in HEK293T cells; HEK293T ELG1-luciferase reporter, luminescence, 16 h; DNA damage induced by 5-fluorouridine; Potency, µM (top dose mostly 46.1 µM), actives largely listed as inhibitors; 2.3% of 330,000 active; AID 504467; note: nearly all actives have a fitted effect of over 55% in size
#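 5-Fluorouridine DNA damage + compound/DMSO, 2,000 cells/well, 16 h, 37 °C/5% CO2. ONE-Glo, 30 min RT, luminescence. Readout = decrease in reporter signal.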
# HT1080 IDH1KD tx = HT-1080 IDH1 knockdown cell toxicity (counter line); HT-1080 IDH1 knockdown viability, ATP luminescence, 48 h; Potency, µM (doses to about 46.1 µM), most hits filed as cytotoxic; 2% of 360,000 active
#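 IDH1KD HT-1080 cells, 750/well, RPMI + 5% FBS; compound pinned after 2 h settling; 48 h, 37 °C; CellTiter-Glo luminescence; % activity normalised to DMSO and no-cell wells; curves fitted, classed by r2 and efficacy.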
# IL-1B inflam inh = inhibitors of inflammasome signaling (IL-1 beta secretion); activity change, % at 57.5 µM; 4.7% of 360,000 active; AID 743279; THP-1 LPS/ATP IL-1B secretion, AlphaLISA, 16 h; stronger effect = lower value; in the data active = activity change below about -50%; inconclusive = mostly about -30% to -49%
#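 THP-1 cells pretreated 1 hr with compounds (up to 57.5 uM final), then stimulated with LPS (250 ng/mL final) plus ATP (1.25 mM final); secreted IL-1B measured by AlphaLISA after 16 hr, decreased signal indicating inhibition.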
# Hits are given with their value; i = inactive; ? = inconclusive; nt = no result given. Unless noted, calls come from the whole dose curve; as a rule, active = well fitted curve in the direction sought with a large enough effect; inconclusive = small, poorly fitted or top-dose-only effect, or another doubt; inactive = no such curve, though single readings can be large; an effect the other way counts as inactive or inconclusive.
SMILES,TDP1 cell CPT,TDP1 cell noCPT,HT1080-NT tox,ELG1 repair inh,HT1080 IDH1KD tx,IL-1B inflam inh
COc1ccc(C2=Nc3ccccc3N(C(=O)c3cccnc3)C2C(=O)NC2CCCC2)cc1 (stereo unspecified),i,i,i,nt,i,i
Cc1cc(C(=O)N2CCC2(C)C(=O)NCC(C)(C)C)nn1C (stereo unspecified),i,i,i,nt,i,i
Fc1ccc(Nc2nc(Oc3ccccc3F)nc(N3CCCC3)n2)cc1,i,?,i,?,i,-53
O=C(CN1C(=O)S/C(=C\c2ccccc2F)C1=O)NC1C=CS(=O)(=O)C1 (stereo unspecified),15µM,?,i,?,i,-70
Cc1ccc2nc(C(Cl)(Cl)Cl)nc(N/N=C/c3ccc([N+](=O)[O-])cc3)c2c1,?,16µM,i,nt,i,i
Cc1sc2nc(C(C)C)nc(SCC(=O)NC3CC3)c2c1C,16.4µM,16.4µM,i,i,i,i
COc1cccc(-c2cc(C(=O)N3CCN(c4ncccn4)CC3)c3ccccc3n2)c1,?,23µM,i,?,i,?
O=C(NCC1CCCN1S(=O)(=O)c1cccs1)C(=O)Nc1ccccc1Cl (stereo unspecified),?,?,i,i,i,i
CC(NC(=O)Cn1cccc1C(=O)c1ccccc1)c1ccc2c(c1)OCCO2 (stereo unspecified),i,i,i,i,i,i
CC(O)(c1cccnc1)c1nc(-c2cccc(C#N)c2)cs1 (stereo unspecified),16µM,15µM,i,nt,i,i
O=C(c1ccccc1)n1c(=O)c(F)cn(COCCBr)c1=O,i,i,i,i,i,i
COc1ccc(N2CCN(c3nc(Cl)nc(Nc4ccc(F)cc4)n3)CC2)cc1,18.4µM,18.4µM,i,?,i,-78.9
Cc1ccc(C)c(CN2CCC(CNC(=O)Nc3ccc(Cl)cc3)CC2)c1,20.6µM,?,i,i,i,-94.6
O=C(O)CC(C(=O)O)c1ccc(OCCCCOc2ccc(C(CC(=O)O)C(=O)O)cc2)cc1 (stereo unspecified),i,i,i,i,i,i
CCOc1ccc(-c2nc(C#N)c(NC3CC3)o2)cc1,i,?,i,?,i,?
C=C1C=C(C(F)F)n2ncc(C(=O)N3CCCCC3)c2N1,i,i,nt,nt,nt,nt
O=C(N/N=C/c1ccc(-c2ccccc2[N+](=O)[O-])o1)[C@H]1C[C@@H]1c1ccccc1,16µM,?,i,?,i,i
Cc1cc(C)cc(C(=O)n2nc(C)c(S(=O)(=O)N3CCCCCC3)c2C)c1,i,i,nt,nt,nt,nt
O=S1(=O)N[C@H](Cc2ccccc2)COc2cc(N3CCN(Cc4ccccc4F)CC3)ccc21,?,16µM,i,nt,i,i
COc1ccc(Cl)cc1NC(=O)COC(=O)c1cc(NS(=O)(=O)c2cccs2)ccc1O,i,i,i,?,i,i
Cc1cc(OCCCC(=O)NCCc2nnc3ccccn23)ccc1Cl,?,16.4µM,i,i,i,i
Cc1ccc(S(=O)(=O)N2CCC(C(=O)Nc3ccccc3N3CCCC3)CC2)cc1,i,i,i,?,i,i
COc1ccc(S(=O)(=O)N2CCN(C(=O)c3cc(-c4ccc(Br)cc4)n[nH]3)CC2)cc1OC,9.2µM,7.31µM,?,23.1µM,?,nt
CN(C)S(=O)(=O)c1ccc(N2CCCC2)c(C(=O)Nc2ccc(F)cc2F)c1,?,i,i,i,i,i
Cc1[nH]n(C(N)=S)c(=O)c1N=Nc1ccc(S(=O)(=O)N2CCCCCC2)cc1,?,21µM,i,i,i,i
SMILES,TDP1 cell CPT,TDP1 cell noCPT,HT1080-NT tox,ELG1 repair inh,HT1080 IDH1KD tx,IL-1B inflam inh
Cc1ccc2nc(-c3ccc(Cl)cc3)cc(C(=O)OCC(=O)c3ccccc3)c2c1,?,21µM,nt,nt,nt,nt
CCOc1cc(/C=C2\C(=O)N(CCc3ccc(OC)c(OC)c3)C(C)=C2C(=O)OC)ccc1O,?,23.1µM,i,1.64µM,i,?
CCCOc1cccc(NC(=O)c2c(-c3ccccc3Cl)noc2C)c1,9.2µM,8.2µM,nt,nt,nt,nt
CC(C)(C)C(=O)CSc1nnc(Nc2ccccc2)s1,i,i,i,?,i,i
CCCCNC(=S)N(C)/N=C/c1ccccc1C(=O)O,i,?,i,i,i,i
CC(C)C[C@@H](CN1CCC[C@H]1CN1C(=O)C(=O)NC[C@@H]1Cc1ccccc1)N1C[C@H](Cc2ccccc2)N(CC2CCCCCC2)C(=O)C1=O,18µM,?,i,nt,?,-80
O=C1c2cccc3c(N4CCCCC4)ccc(c23)C(=O)N1c1ccccn1,i,i,i,i,i,i
CC(C)(C)n1cnc2cc(NC(=O)c3cccs3)ccc21,?,23µM,i,?,i,-70
CNS(=O)(=O)c1cccc(C(=O)NCC(c2cccs2)N(C)C)c1 (stereo unspecified),i,i,i,i,i,i
CC(=O)c1c(C)[nH]c(C(=O)OCC(=O)N2CCc3ccccc3C2)c1C,23µM,16µM,i,?,i,i
Cc1ccc(C(=O)Nc2nc(C(N)Cc3ccc(C(F)(F)F)cc3)cs2)cc1 (stereo unspecified),?,?,?,nt,16µM,-65
Cc1ccc(C(=O)NCC(c2ccco2)N2CCc3ccccc32)cc1C (stereo unspecified),21µM,16µM,i,?,i,i
CN(N=O)c1ccc(/C=C2\C=Cc3ccccc32)cc1,i,i,nt,nt,nt,nt
Cc1ccc(CN2CCN(Cc3ccc4cccc(F)c4n3)CC2CCO)cc1 (stereo unspecified),i,i,i,?,i,i
COc1ccc(N(Cc2ccccc2)S(=O)(=O)c2ccc(C)cc2)cc1,i,?,i,i,i,i
CN(C)S(=O)(=O)c1cccc(NC(=O)c2ccccc2SCC(=O)N2CCCC2)c1,i,?,i,nt,i,i
O=C1C=C(c2n[nH]nc2-c2ccccc2)C[C@@H](c2ccc(F)cc2)C1,?,16.4µM,i,nt,i,i
COc1ccc(CCC(=O)Nc2ccc(-c3noc(-c4ccc(OC)c(OC)c4)n3)cc2)cc1,i,?,i,?,i,i
CCN(CC)C(=O)CSc1nnc(-c2ccc(S(=O)(=O)N3CCCC3)cc2)o1,i,i,i,i,i,i
C=CCN1C(=O)/C(=C/c2ccc(-c3ccc(F)cc3)o2)SC1=S,i,i,i,?,i,i
COc1ccc(N2CCN(C(=O)CSc3nnc4c(C)cc5ccccc5n34)CC2)cc1,16µM,13µM,i,23µM,i,i
COc1cccc(NC(=O)Cn2c(SCC(=O)N3CCOCC3)nc3ccccc32)c1,i,i,i,i,i,i
